Common to all, as to assay: PBM; 200 nM protein, PBS
Common to all, as to settings: dsDNA, one strand shown

In test [1] the target is HOXB4 (Homo sapiens, UniProt P17483 148-234).
The target of test [2] is HOXA4 (Homo sapiens, UniProt Q00056 201-287, W262R).
Test [3] deals with HOXA2 (Homo sapiens, UniProt O43364 129-215, R185T).
Test [4] has as its target HOXA4 (Homo sapiens, UniProt Q00056 201-287, R217L).
The target of test [5] is HOXB4 (Homo sapiens, UniProt P17483 148-234, V174I).
Test [6] deals with HOXA2 (Homo sapiens, UniProt O43364 129-215, R185K).
Test [7] addresses HOXA4 (Homo sapiens, UniProt Q00056 201-287).
Test [8] addresses VAX1 (Homo sapiens, UniProt Q5SQQ9 86-172, T142I).
The target of test [9] is HOXA2 (Homo sapiens, UniProt O43364 129-215, Y150S).
For test [10], the target named is HOXA4 (Homo sapiens, UniProt Q00056 201-287, W262F).
Test [11] deals with HOXA2 (Homo sapiens, UniProt O43364 129-215).
For test [12], the target named is VAX1 (Homo sapiens, UniProt Q5SQQ9 86-172).
Test [13] deals with VAX1 (Homo sapiens, UniProt Q5SQQ9 86-172, K157R).
Test [14] has as its target HOXA7 (Homo sapiens, UniProt P31268 116-202).
In test [15] the target is HOXA7 (Homo sapiens, UniProt P31268 116-202, W177C).
Test [16] addresses HOXB6 (Homo sapiens, UniProt P17509 132-218, K202E).
Test [17] addresses HOXB6 (Homo sapiens, UniProt P17509 132-218).

Chain of VAX1 (Homo sapiens, UniProt Q5SQQ9 86-172, T142I) (Q5SQQ9 86-172 T142I): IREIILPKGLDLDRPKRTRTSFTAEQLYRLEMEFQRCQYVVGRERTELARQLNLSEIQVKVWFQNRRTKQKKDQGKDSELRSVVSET
Chain of HOXA7 (Homo sapiens, UniProt P31268 116-202, W177C) (P31268 116-202 W177C): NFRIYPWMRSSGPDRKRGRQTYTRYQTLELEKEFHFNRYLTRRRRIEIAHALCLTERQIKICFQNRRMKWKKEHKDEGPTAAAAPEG
Chain of HOXB4 (Homo sapiens, UniProt P17483 148-234) (P17483 148-234): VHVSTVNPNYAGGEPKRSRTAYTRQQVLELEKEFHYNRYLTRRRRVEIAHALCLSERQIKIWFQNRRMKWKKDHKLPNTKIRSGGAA
Chain of HOXA2 (Homo sapiens, UniProt O43364 129-215, Y150S) (O43364 129-215 Y150S): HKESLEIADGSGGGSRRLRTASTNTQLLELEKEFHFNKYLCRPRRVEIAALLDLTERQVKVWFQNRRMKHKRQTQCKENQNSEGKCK
Chain of HOXA4 (Homo sapiens, UniProt Q00056 201-287) (Q00056 201-287): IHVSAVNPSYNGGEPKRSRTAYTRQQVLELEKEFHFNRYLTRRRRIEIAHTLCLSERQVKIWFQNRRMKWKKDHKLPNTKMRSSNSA
Chain of HOXA4 (Homo sapiens, UniProt Q00056 201-287, W262R) (Q00056 201-287 W262R): as the sequence (Q00056 201-287) above, with W62R counted along it
Chain of HOXA2 (Homo sapiens, UniProt O43364 129-215) (O43364 129-215): as the sequence (O43364 129-215 Y150S) above, with S22Y counted along it
Chain of HOXB6 (Homo sapiens, UniProt P17509 132-218, K202E) (P17509 132-218 K202E): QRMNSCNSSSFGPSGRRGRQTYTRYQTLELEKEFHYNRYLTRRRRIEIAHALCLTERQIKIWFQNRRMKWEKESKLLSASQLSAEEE
Chain of HOXA4 (Homo sapiens, UniProt Q00056 201-287, R217L) (Q00056 201-287 R217L): as the sequence (Q00056 201-287) above, with R17L counted along it
Chain of HOXA2 (Homo sapiens, UniProt O43364 129-215, R185K) (O43364 129-215 R185K): as the sequence (O43364 129-215 Y150S) above, with S22Y, R57K counted along it
Chain of HOXB4 (Homo sapiens, UniProt P17483 148-234, V174I) (P17483 148-234 V174I): as the sequence (P17483 148-234) above, with V27I counted along it
Chain of HOXA2 (Homo sapiens, UniProt O43364 129-215, R185T) (O43364 129-215 R185T): as the sequence (O43364 129-215 Y150S) above, with S22Y, R57T counted along it
Chain of HOXA4 (Homo sapiens, UniProt Q00056 201-287, W262F) (Q00056 201-287 W262F): as the sequence (Q00056 201-287) above, with W62F counted along it
Chain of HOXA7 (Homo sapiens, UniProt P31268 116-202) (P31268 116-202): as the sequence (P31268 116-202 W177C) above, with C62W counted along it
Chain of VAX1 (Homo sapiens, UniProt Q5SQQ9 86-172, K157R) (Q5SQQ9 86-172 K157R): as the sequence (Q5SQQ9 86-172 T142I) above, with I57T, K72R counted along it
Chain of HOXB6 (Homo sapiens, UniProt P17509 132-218) (P17509 132-218): as the sequence (P17509 132-218 K202E) above, with E71K counted along it
Chain of VAX1 (Homo sapiens, UniProt Q5SQQ9 86-172) (Q5SQQ9 86-172): as the sequence (Q5SQQ9 86-172 T142I) above, with I57T counted along it

On to ATAATGAT, for which the binding signal is 13.2 upbm affinity estimate (log intensity, higher = more binding, comparable within an allelic series) with HOXB4 [1]; 10.6 upbm affinity estimate (log intensity, higher = more binding, comparable within an allelic series) with HOXA4 [2]; 12.1 upbm affinity estimate (log intensity, higher = more binding, comparable within an allelic series) with HOXA2 [3]; 12.2 upbm affinity estimate (log intensity, higher = more binding, comparable within an allelic series) in the test with HOXA4 [4]; 13.8 upbm affinity estimate (log intensity, higher = more binding, comparable within an allelic series) with HOXB4 [5]; 13.1 upbm affinity estimate (log intensity, higher = more binding, comparable within an allelic series) with HOXA2 [6]. Besides, the binding signal with HOXA4 [7] was 13.9 upbm affinity estimate (log intensity, higher = more binding, comparable within an allelic series); in the test with VAX1 [8] it was 12.3 upbm affinity estimate (log intensity, higher = more binding, comparable within an allelic series); in the test with HOXA2 [9], 10.9 upbm affinity estimate (log intensity, higher = more binding, comparable within an allelic series); with HOXA4 [10], 11.5 upbm affinity estimate (log intensity, higher = more binding, comparable within an allelic series); with HOXA2 [11], 12.1 upbm affinity estimate (log intensity, higher = more binding, comparable within an allelic series).

With TTAATGAA, the binding signal with HOXB4 [1] was 13 upbm affinity estimate (log intensity, higher = more binding, comparable within an allelic series); with HOXA4 [2] it was 10.7 upbm affinity estimate (log intensity, higher = more binding, comparable within an allelic series); with HOXA2 [3], 12 upbm affinity estimate (log intensity, higher = more binding, comparable within an allelic series); with HOXA4 [4], 12.2 upbm affinity estimate (log intensity, higher = more binding, comparable within an allelic series); with HOXB4 [5] it was 13.7 upbm affinity estimate (log intensity, higher = more binding, comparable within an allelic series); in the test with HOXA2 [6], 12.9 upbm affinity estimate (log intensity, higher = more binding, comparable within an allelic series). Besides, the binding signal was 13.8 upbm affinity estimate (log intensity, higher = more binding, comparable within an allelic series) with HOXA4 [7]; 12.7 upbm affinity estimate (log intensity, higher = more binding, comparable within an allelic series) with VAX1 [12]; 12.4 upbm affinity estimate (log intensity, higher = more binding, comparable within an allelic series) with VAX1 [8]; 10.8 upbm affinity estimate (log intensity, higher = more binding, comparable within an allelic series) with HOXA2 [9]; 11.8 upbm affinity estimate (log intensity, higher = more binding, comparable within an allelic series) with HOXA4 [10]; 12.1 upbm affinity estimate (log intensity, higher = more binding, comparable within an allelic series) with HOXA2 [11]. The binding signal with VAX1 [13] is 12.4 upbm affinity estimate (log intensity, higher = more binding, comparable within an allelic series).

Consider CGGCAGAG, for which the binding signal with HOXB4 [1] is 7.39 upbm affinity estimate (log intensity, higher = more binding, comparable within an allelic series); in the test with HOXA7 [14], 8.53 upbm affinity estimate (log intensity, higher = more binding, comparable within an allelic series); with HOXB4 [5], 7.51 upbm affinity estimate (log intensity, higher = more binding, comparable within an allelic series); with HOXA7 [15], 8.39 upbm affinity estimate (log intensity, higher = more binding, comparable within an allelic series).

Turning to ACCTCTCG, the binding signal in the test with HOXB4 [1] was 7.54 upbm affinity estimate (log intensity, higher = more binding, comparable within an allelic series); in the test with HOXA4 [2], 9.8 upbm affinity estimate (log intensity, higher = more binding, comparable within an allelic series); with HOXA4 [4], 9.73 upbm affinity estimate (log intensity, higher = more binding, comparable within an allelic series); in the test with HOXB4 [5], 7.48 upbm affinity estimate (log intensity, higher = more binding, comparable within an allelic series); with HOXA4 [7] it was 9.69 upbm affinity estimate (log intensity, higher = more binding, comparable within an allelic series); with HOXA4 [10] it was 9.82 upbm affinity estimate (log intensity, higher = more binding, comparable within an allelic series).

CCTACCGC: the binding signal with HOXB4 [1] was 7.61 upbm affinity estimate (log intensity, higher = more binding, comparable within an allelic series); in the test with HOXB4 [5] it was 7.56 upbm affinity estimate (log intensity, higher = more binding, comparable within an allelic series).

Turning to CGTGGCGC, the binding signal with HOXB4 [1] was 7.6 upbm affinity estimate (log intensity, higher = more binding, comparable within an allelic series); with HOXB4 [5], 7.68 upbm affinity estimate (log intensity, higher = more binding, comparable within an allelic series).

In the case of CGCCGAAG, the binding signal with HOXB4 [1] is 7.84 upbm affinity estimate (log intensity, higher = more binding, comparable within an allelic series); with HOXB6 [16], 9.07 upbm affinity estimate (log intensity, higher = more binding, comparable within an allelic series); in the test with HOXB4 [5] it was 7.65 upbm affinity estimate (log intensity, higher = more binding, comparable within an allelic series); with HOXB6 [17], 9.15 upbm affinity estimate (log intensity, higher = more binding, comparable within an allelic series).

Regarding CTGGCGGC, the binding signal with HOXB4 [1] is 7.3 upbm affinity estimate (log intensity, higher = more binding, comparable within an allelic series); with HOXA4 [2] it was 9.71 upbm affinity estimate (log intensity, higher = more binding, comparable within an allelic series); in the test with HOXA7 [14], 8.57 upbm affinity estimate (log intensity, higher = more binding, comparable within an allelic series); with HOXA2 [3] it was 7.15 upbm affinity estimate (log intensity, higher = more binding, comparable within an allelic series); in the test with HOXA4 [4] it was 9.74 upbm affinity estimate (log intensity, higher = more binding, comparable within an allelic series); in the test with HOXB4 [5] it was 7.49 upbm affinity estimate (log intensity, higher = more binding, comparable within an allelic series). In addition, the binding signal was 10.3 upbm affinity estimate (log intensity, higher = more binding, comparable within an allelic series) with HOXA2 [6]; 9.58 upbm affinity estimate (log intensity, higher = more binding, comparable within an allelic series) with HOXA4 [7]; 10.5 upbm affinity estimate (log intensity, higher = more binding, comparable within an allelic series) with HOXA2 [9]; 8.35 upbm affinity estimate (log intensity, higher = more binding, comparable within an allelic series) in the test with HOXA7 [15]; 9.86 upbm affinity estimate (log intensity, higher = more binding, comparable within an allelic series) with HOXA4 [10]; 7.36 upbm affinity estimate (log intensity, higher = more binding, comparable within an allelic series) with HOXA2 [11].

In the case of AGGGGGGG, the binding signal with HOXB4 [1] is 7.37 upbm affinity estimate (log intensity, higher = more binding, comparable within an allelic series); in the test with HOXB4 [5], 7.23 upbm affinity estimate (log intensity, higher = more binding, comparable within an allelic series).

Consider CGGGCTTC, for which the binding signal in the test with HOXB4 [1] was 7.22 upbm affinity estimate (log intensity, higher = more binding, comparable within an allelic series); with HOXA4 [2] it was 9.75 upbm affinity estimate (log intensity, higher = more binding, comparable within an allelic series); with HOXA4 [4] it was 9.66 upbm affinity estimate (log intensity, higher = more binding, comparable within an allelic series); in the test with HOXB4 [5] it was 7.19 upbm affinity estimate (log intensity, higher = more binding, comparable within an allelic series); in the test with HOXA4 [7], 9.6 upbm affinity estimate (log intensity, higher = more binding, comparable within an allelic series); with HOXA4 [10], 9.77 upbm affinity estimate (log intensity, higher = more binding, comparable within an allelic series).

Take GGCCCCCA: the binding signal is 7.76 upbm affinity estimate (log intensity, higher = more binding, comparable within an allelic series) with HOXB4 [1]; 9.68 upbm affinity estimate (log intensity, higher = more binding, comparable within an allelic series) with HOXA4 [2]; 9.68 upbm affinity estimate (log intensity, higher = more binding, comparable within an allelic series) with HOXA4 [4]; 7.77 upbm affinity estimate (log intensity, higher = more binding, comparable within an allelic series) in the test with HOXB4 [5]; 9.71 upbm affinity estimate (log intensity, higher = more binding, comparable within an allelic series) in the test with HOXA4 [7]; 9.82 upbm affinity estimate (log intensity, higher = more binding, comparable within an allelic series) in the test with HOXA4 [10].

For the sequence TAATGATA, the binding signal was 13.4 upbm affinity estimate (log intensity, higher = more binding, comparable within an allelic series) with HOXB4 [1]; 10.5 upbm affinity estimate (log intensity, higher = more binding, comparable within an allelic series) in the test with HOXA4 [2]; 10 upbm affinity estimate (log intensity, higher = more binding, comparable within an allelic series) in the test with HOXB6 [16]; 12.2 upbm affinity estimate (log intensity, higher = more binding, comparable within an allelic series) with HOXA2 [3]; 12.2 upbm affinity estimate (log intensity, higher = more binding, comparable within an allelic series) in the test with HOXA4 [4]; 14.1 upbm affinity estimate (log intensity, higher = more binding, comparable within an allelic series) with HOXB4 [5]. Also, the binding signal is 13.2 upbm affinity estimate (log intensity, higher = more binding, comparable within an allelic series) in the test with HOXA2 [6]; 13.9 upbm affinity estimate (log intensity, higher = more binding, comparable within an allelic series) with HOXA4 [7]; 12.7 upbm affinity estimate (log intensity, higher = more binding, comparable within an allelic series) with VAX1 [12]; 12.5 upbm affinity estimate (log intensity, higher = more binding, comparable within an allelic series) with VAX1 [8]; 11 upbm affinity estimate (log intensity, higher = more binding, comparable within an allelic series) with HOXA2 [9]; 11.6 upbm affinity estimate (log intensity, higher = more binding, comparable within an allelic series) in the test with HOXA4 [10]. Besides, the binding signal with HOXA2 [11] was 12.3 upbm affinity estimate (log intensity, higher = more binding, comparable within an allelic series); with VAX1 [13], 12.3 upbm affinity estimate (log intensity, higher = more binding, comparable within an allelic series).

In the case of CAGGCCCC, the binding signal in the test with HOXB4 [1] was 7.68 upbm affinity estimate (log intensity, higher = more binding, comparable within an allelic series); with HOXA4 [2], 9.66 upbm affinity estimate (log intensity, higher = more binding, comparable within an allelic series); in the test with HOXA4 [4], 9.56 upbm affinity estimate (log intensity, higher = more binding, comparable within an allelic series); in the test with HOXB4 [5], 7.6 upbm affinity estimate (log intensity, higher = more binding, comparable within an allelic series); in the test with HOXA4 [7] it was 9.7 upbm affinity estimate (log intensity, higher = more binding, comparable within an allelic series); with HOXA4 [10] it was 9.81 upbm affinity estimate (log intensity, higher = more binding, comparable within an allelic series).

In the case of ACCGTGGG, the binding signal with HOXB4 [1] was 7.69 upbm affinity estimate (log intensity, higher = more binding, comparable within an allelic series); with HOXA7 [14] it was 8.39 upbm affinity estimate (log intensity, higher = more binding, comparable within an allelic series); with HOXB4 [5], 7.68 upbm affinity estimate (log intensity, higher = more binding, comparable within an allelic series); with HOXA7 [15] it was 8.44 upbm affinity estimate (log intensity, higher = more binding, comparable within an allelic series).

Consider CCGGACCA, for which the binding signal with HOXB4 [1] is 7.72 upbm affinity estimate (log intensity, higher = more binding, comparable within an allelic series); in the test with HOXB6 [16] it was 9.06 upbm affinity estimate (log intensity, higher = more binding, comparable within an allelic series); with HOXB4 [5] it was 7.8 upbm affinity estimate (log intensity, higher = more binding, comparable within an allelic series); in the test with HOXB6 [17], 8.79 upbm affinity estimate (log intensity, higher = more binding, comparable within an allelic series).

For the origin of these results see paper PMC11006913.
